# According to PubChem BioAssay (EPA / NIEHS):
# Calls of active or inactive are those of the source. How the source made its calls: active means hit-call score of the fitted dose curve at least 0.9, where 1 is the maximum; inactive means score below 0.9.
# Read-out: E-selectin (Homo sapiens) (UniProt P16581)
# Assay: BSK_LPS_Eselectin: BioMAP Diversity Plus: LPS Assay for Eselectin Biomarker Activity (AID 2283077)
# Details: primary human HUVEC with PBMC; actives raise or lower the signal
# Outline: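 Human umbilical vein endothelial cells co-cultured with PBMC under LPS stimulation; cell-surface E-selectin measured by ELISA 24 h after dosing. Change in either direction versus DMSO, with SRB total-protein staining in parallel cultures for cytotoxicity.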
# Chain of E-selectin (Homo sapiens) (P16581 whole entry, looked up): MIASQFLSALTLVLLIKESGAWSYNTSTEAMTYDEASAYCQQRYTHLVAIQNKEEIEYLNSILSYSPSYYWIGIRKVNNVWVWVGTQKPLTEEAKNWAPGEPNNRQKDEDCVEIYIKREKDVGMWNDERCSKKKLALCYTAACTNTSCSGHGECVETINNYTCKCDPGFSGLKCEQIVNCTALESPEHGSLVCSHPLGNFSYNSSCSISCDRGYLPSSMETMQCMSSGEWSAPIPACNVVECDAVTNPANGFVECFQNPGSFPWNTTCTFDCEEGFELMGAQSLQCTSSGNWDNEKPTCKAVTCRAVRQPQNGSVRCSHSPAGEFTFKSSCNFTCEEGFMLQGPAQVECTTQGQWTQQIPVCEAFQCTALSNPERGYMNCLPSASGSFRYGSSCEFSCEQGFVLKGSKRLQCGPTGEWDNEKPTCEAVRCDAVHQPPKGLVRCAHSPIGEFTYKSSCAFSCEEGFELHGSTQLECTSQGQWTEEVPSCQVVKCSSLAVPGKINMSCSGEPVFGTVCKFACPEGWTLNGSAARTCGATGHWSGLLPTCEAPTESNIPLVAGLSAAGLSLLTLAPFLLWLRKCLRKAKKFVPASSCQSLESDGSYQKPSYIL
row,Structure (SMILES),outcome
1,O=Cc1ccco1,inactive
2,CCC(C)c1ccc(O)cc1 (stereo not given),inactive
3,[O-][Cl+]O,inactive
4,O=C(O)C1C2CCC(O2)C1C(=O)O (stereo not given),inactive

# Read-out: Interleukin-8 (IL8), CXCL8 (gene 3576)
# Assay: BSK_LPS_IL8: BioMAP Diversity Plus: LPS Assay for Interleukin-8 (IL8) Biomarker Activity (AID 2283078)
# Details: primary human HUVEC with PBMC; actives raise or lower the signal
# Outline: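 Human umbilical vein endothelial cells co-cultured with PBMC, LPS-stimulated, exposed to compound for 24 h. IL-8 quantified by ELISA; fitted in both directions against DMSO, with SRB total-protein staining of parallel cultures for cytotoxicity.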
Structure (SMILES),outcome,AC50
N#CC(Br)Br,inactive,
OCCOCCO,inactive,
O=C(N[C@H](c1ccccc1)[C@@H]1CN2CCC1CC2)c1c(Cl)ccc(C(F)(F)F)c1Cl,,7.76 µM (active)
COP(=S)(OC)SCN1C(=O)c2ccccc2C1=O,inactive,
C=CCc1ccc2c(c1)OCO2,inactive,
O=C(Nc1ccccc1)c1ccccc1I,inactive,
c1ccc(N=Nc2ccccc2)cc1,inactive,
C1=Cc2cccc3cccc1c23,inactive,
CS(=O)(=O)NC(=O)c1cc(Oc2ccc(C(F)(F)F)cc2Cl)ccc1[N+](=O)[O-],inactive,
Oc1ccccc1Cl,inactive,
CO[C@@H]1[C@H](OC(=O)NC(=O)CCl)CC[C@]2(CO2)[C@H]1[C@@]1(C)O[C@@H]1CC=C(C)C,inactive,
CC(C)(C)OOC(=O)c1ccccc1,inactive,
[As]#[In],inactive,
Nc1ccc(N=Nc2ccccc2)cc1,inactive,
c1ccc2c(c1)-c1cccc3cccc-2c13,inactive,
CC(C)(OOC(C)(C)c1ccccc1)c1ccccc1,,30.1 µM (active)
ClC1=C(Cl)[C@]2(Cl)[C@H]3[C@H]([C@@H]4C=C[C@H]3C4)[C@@]1(Cl)C2(Cl)Cl,,33.8 µM (active)
O=[N+]([O-])c1ccc(Oc2ccc(Cl)cc2Cl)cc1,inactive,
CCC[CH2][Sn]([Cl])([CH2]CCC)[CH2]CCC,,0.148 µM (active)
CN(C)c1ccccc1,inactive,
COC(=O)c1ccccc1N,inactive,
CN(C)c1ccc(C(=O)c2ccc(N(C)C)cc2)cc1,,6.12 µM (active)
Cc1cc(N=Nc2ccccc2C)ccc1N,inactive,
C[N+](C)(C)CC1CO1 (stereo not given),inactive,
O=Cc1ccco1,inactive,
CCC(C)c1ccc(O)cc1 (stereo not given),inactive,
[O-][Cl+]O,inactive,
O=C(O)C1C2CCC(O2)C1C(=O)O (stereo not given),inactive,

# Read-out: not listed separately
# Assay: BSK_LPS_SRB: Viability Assessment in the BioMAP Diversity Plus: LPS Assay (AID 2283079);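 further: total protein by sulforhodamine B absorbance as a cytotoxicity measure; measured one day after compound addition; fitted in both directions against DMSO so loss or gain of signal counts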
# Details: primary human HUVEC with PBMC
# Outline: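 Co-culture of human umbilical vein endothelial cells and PBMC, read 24 h after dosing. Total protein by 0.1% SRB staining after 10% TCA fixation, absorbance at 560 nm; bidirectional fit against DMSO.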
Structure (SMILES),outcome,AC50
N#CC(Br)Br,inactive,
OCCOCCO,inactive,
O=C(N[C@H](c1ccccc1)[C@@H]1CN2CCC1CC2)c1c(Cl)ccc(C(F)(F)F)c1Cl,,29.7 µM (active)
COP(=S)(OC)SCN1C(=O)c2ccccc2C1=O,inactive,
C=CCc1ccc2c(c1)OCO2,inactive,
O=C(Nc1ccccc1)c1ccccc1I,inactive,
c1ccc(N=Nc2ccccc2)cc1,inactive,
C1=Cc2cccc3cccc1c23,inactive,
CS(=O)(=O)NC(=O)c1cc(Oc2ccc(C(F)(F)F)cc2Cl)ccc1[N+](=O)[O-],inactive,
Oc1ccccc1Cl,inactive,
CO[C@@H]1[C@H](OC(=O)NC(=O)CCl)CC[C@]2(CO2)[C@H]1[C@@]1(C)O[C@@H]1CC=C(C)C,inactive,
CC(C)(C)OOC(=O)c1ccccc1,inactive,
[As]#[In],inactive,
Nc1ccc(N=Nc2ccccc2)cc1,inactive,
c1ccc2c(c1)-c1cccc3cccc-2c13,inactive,
CC(C)(OOC(C)(C)c1ccccc1)c1ccccc1,,36.8 µM (active)
ClC1=C(Cl)[C@]2(Cl)[C@H]3[C@H]([C@@H]4C=C[C@H]3C4)[C@@]1(Cl)C2(Cl)Cl,,30.5 µM (active)
O=[N+]([O-])c1ccc(Oc2ccc(Cl)cc2Cl)cc1,inactive,
CCC[CH2][Sn]([Cl])([CH2]CCC)[CH2]CCC,,0.269 µM (active)
CN(C)c1ccccc1,inactive,
COC(=O)c1ccccc1N,inactive,
CN(C)c1ccc(C(=O)c2ccc(N(C)C)cc2)cc1,,13.4 µM (active)
Cc1cc(N=Nc2ccccc2C)ccc1N,,9.83 µM (active)
C[N+](C)(C)CC1CO1 (stereo not given),inactive,
O=Cc1ccco1,inactive,
CCC(C)c1ccc(O)cc1 (stereo not given),inactive,
[O-][Cl+]O,inactive,
O=C(O)C1C2CCC(O2)C1C(=O)O (stereo not given),,18.6 µM (active)
